PubChem BioAssay (NCI)
The panel holds about 83,000 compounds, 20% with a hit somewhere; the sample as a whole holds those more often.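 Cell lines were cultured in 96-well plates, exposed to a single compound concentration, and assessed for percent growth 48 hours later.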

Tests used:
Assay in all cases: NCI-60 one-dose screen, 48 h (100 = growth as untreated, 0 = no growth, -100 = all killed)
Details in all cases: 10 µM; active means growth percent below 10; inactive means the rest
NCI-H23 lung = test system: NCI-H23 lung
NCI-H226 lung = test system: NCI-H226 lung
NCI-H322M lung = test system: NCI-H322M lung
HOP-62 NSCLC = test system: HOP-62 NSCLC
NCI-H460 lung = test system: NCI-H460 lung
786-0 renal = test system: 786-0 renal
COLO 205 colon = test system: COLO 205 colon
HOP-92 NSCLC = test system: HOP-92 NSCLC
NCI-H522 lung = test system: NCI-H522 lung
A549/ATCC NSCLC = test system: A549/ATCC NSCLC

Measured: growth

O=C1C=C(O)C(=O)C=C1O
inactive: NCI-H23 lung 94.8% | NCI-H226 lung 114% | NCI-H322M lung 112% | HOP-62 NSCLC 97.9% | NCI-H460 lung 107% | 786-0 renal 107% | COLO 205 colon 94.1%

O=C(O)c1cccc([N+](=O)[O-])c1
inactive: NCI-H23 lung 95% | NCI-H226 lung 107% | NCI-H322M lung 97.4% | NCI-H460 lung 106% | HOP-92 NSCLC 96% | NCI-H522 lung 112% | A549/ATCC NSCLC 105% | 786-0 renal 104% | COLO 205 colon 113%

O=C(O)/C=C/C(=O)NCc1ccccc1
inactive: NCI-H23 lung 107% | NCI-H226 lung 98.4% | NCI-H322M lung 93.5% | HOP-62 NSCLC 101% | NCI-H460 lung 104% | 786-0 renal 98.9% | COLO 205 colon 106%

O=C(O)[C@@H]1[C@H]2C[C@H]3c4[nH]c5ccccc5c4CCN3C[C@@H]2CC[C@@H]1O
inactive: NCI-H23 lung 102% | NCI-H226 lung 103% | NCI-H322M lung 110% | NCI-H460 lung 121% | HOP-92 NSCLC 109% | NCI-H522 lung 18.2% | A549/ATCC NSCLC 101% | 786-0 renal 76% | COLO 205 colon 123%

CCOC(=O)C1OC1c1ccccc1 (centres undefined)
inactive: NCI-H23 lung 98.6% | NCI-H226 lung 100% | NCI-H322M lung 101% | NCI-H460 lung 103% | HOP-92 NSCLC 99.2% | NCI-H522 lung 104% | A549/ATCC NSCLC 102% | 786-0 renal 98.3% | COLO 205 colon 102%

Nc1ccccc1SC(CC(=O)c1ccccc1)c1c(Cl)cccc1Cl (centres undefined)
inactive: NCI-H23 lung 76.1% | NCI-H226 lung 96.6% | NCI-H322M lung 91.8% | HOP-62 NSCLC 73.4% | NCI-H460 lung 84.8% | 786-0 renal 96.8% | COLO 205 colon 91.8%

S=c1nn[nH]c2ccccc12
inactive: NCI-H23 lung 99.6% | NCI-H226 lung 93.8% | NCI-H322M lung 95.6% | HOP-62 NSCLC 98% | NCI-H460 lung 105% | 786-0 renal 111% | COLO 205 colon 93.4%

COc1ccc(/C=C/c2cccc[n+]2C)cc1
inactive: NCI-H23 lung 100% | NCI-H226 lung 101% | NCI-H322M lung 93.5% | HOP-62 NSCLC 77.5% | NCI-H460 lung 106% | 786-0 renal 94.3% | COLO 205 colon 42.1%

O=C(/C=C/C(=O)c1ccccc1)c1ccccc1
inactive: NCI-H23 lung 99% | NCI-H226 lung 107% | NCI-H322M lung 116% | HOP-62 NSCLC 109% | HOP-92 NSCLC 96.3% | NCI-H522 lung 74.8% | A549/ATCC NSCLC 105% | 786-0 renal 103% | COLO 205 colon 70.1%

CCO/C=C1\SC(=S)N(c2cccc(C)c2)C1=O
inactive: NCI-H23 lung 108% | NCI-H226 lung 93.4% | NCI-H322M lung 92% | HOP-62 NSCLC 88.9% | NCI-H460 lung 102% | 786-0 renal 106% | COLO 205 colon 108%

CCOC(=O)c1cc2cccc(OC)c2oc1=O
inactive: NCI-H23 lung 110% | NCI-H226 lung 106% | NCI-H322M lung 107% | NCI-H460 lung 110% | NCI-H522 lung 83.5% | 786-0 renal 95.5% | COLO 205 colon 123%

c1ccc2c(c1)Sc1ccccc1S2
inactive: NCI-H23 lung 99% | NCI-H226 lung 95.9% | NCI-H322M lung 92.5% | NCI-H460 lung 101% | NCI-H522 lung 98.6% | A549/ATCC NSCLC 94.2% | 786-0 renal 94.9% | COLO 205 colon 111%

O=S(=O)(O)c1cc(O)c2c(N=Cc3ccccc3O)c(S(=O)(=O)O)ccc2c1
inactive: NCI-H23 lung 101% | NCI-H226 lung 101% | NCI-H322M lung 93.7% | NCI-H460 lung 105% | NCI-H522 lung 91.4% | A549/ATCC NSCLC 111% | 786-0 renal 99.8% | COLO 205 colon 119%

C=CCOC(=O)C(=O)OCC=C
inactive: NCI-H23 lung 110% | NCI-H226 lung 99.7% | HOP-62 NSCLC 92.7% | NCI-H460 lung 112% | HOP-92 NSCLC 90% | NCI-H522 lung 96.6% | A549/ATCC NSCLC 109% | 786-0 renal 106% | COLO 205 colon 111%

C[N+](C)=c1ccc2nc3c(cc(Nc4ccccc4)c4ccccc43)oc-2c1
inactive: NCI-H23 lung 31.6% | NCI-H226 lung 44.4% | HOP-62 NSCLC 67.6% | NCI-H460 lung 65% | HOP-92 NSCLC 79.5% | NCI-H522 lung 42.3% | A549/ATCC NSCLC 64.4% | 786-0 renal 72.8% | COLO 205 colon 22.6%

C=CCc1cc(C(C)=O)cc(OC)c1O
inactive: NCI-H23 lung 108% | NCI-H226 lung 109% | HOP-62 NSCLC 122% | NCI-H460 lung 97.8% | HOP-92 NSCLC 125% | NCI-H522 lung 102% | A549/ATCC NSCLC 95.8% | 786-0 renal 104% | COLO 205 colon 118%

O=[N+]([O-])c1cccc2nsnc12
inactive: NCI-H23 lung 108% | NCI-H226 lung 93.9% | HOP-62 NSCLC 99.5% | NCI-H460 lung 103% | NCI-H522 lung 103% | A549/ATCC NSCLC 104% | 786-0 renal 114% | COLO 205 colon 107%

CC(C)CCOC(=O)c1ccccc1
inactive: NCI-H23 lung 106% | NCI-H226 lung 102% | NCI-H322M lung 95.6% | NCI-H460 lung 106% | HOP-92 NSCLC 101% | NCI-H522 lung 104% | 786-0 renal 99.8% | COLO 205 colon 105%

O=C(O)CCC(NC(=O)OCc1ccccc1)C(=O)O (centres undefined)
inactive: NCI-H23 lung 101% | NCI-H226 lung 98.8% | NCI-H322M lung 98.6% | NCI-H460 lung 111% | NCI-H522 lung 99.6% | 786-0 renal 104% | COLO 205 colon 113%

CCC(C)(O)c1ccc(C)cc1 (centres undefined)
inactive: NCI-H23 lung 103% | NCI-H226 lung 103% | HOP-62 NSCLC 98.1% | NCI-H460 lung 105% | HOP-92 NSCLC 103% | NCI-H522 lung 109% | A549/ATCC NSCLC 111% | 786-0 renal 109%

Cc1ccc(C(=O)NC2c3ccccc3Oc3ccccc32)cc1
inactive: NCI-H23 lung 70.4% | NCI-H226 lung 79% | HOP-62 NSCLC 32.2% | NCI-H460 lung 59.8% | HOP-92 NSCLC 62.1% | NCI-H522 lung 41.2% | A549/ATCC NSCLC 48.9% | 786-0 renal 25.7% | COLO 205 colon 73.6%

COCCOCCCl
inactive: NCI-H23 lung 102% | NCI-H226 lung 101% | NCI-H322M lung 112% | NCI-H460 lung 104% | HOP-92 NSCLC 95% | NCI-H522 lung 101% | A549/ATCC NSCLC 106% | 786-0 renal 105% | COLO 205 colon 107%

CSC(=N\N=C\c1ccc(N(C)C)cc1)/N=C/N(C)C
inactive: NCI-H23 lung 112% | NCI-H226 lung 90% | NCI-H322M lung 102% | NCI-H460 lung 95.4% | NCI-H522 lung 107% | 786-0 renal 103% | COLO 205 colon 110%
